Experimental data reported in PubChem BioAssay (Tox21).
Values without a mark were called inactive. Results filed as inconclusive are left out. Active and inactive are the calls of the source. The call rests on the fitted dose curve.

target: Acetylcholinesterase (Homo sapiens) (UniProt P22303); assay: Acetylcholinesterase (AChE) small molecule antagonists: colormetric cell-based qHTS assay (AID 1347395); conditions: SH-SY5Y cells AChE activity, colorimetric (Ellman); series mostly up to 115 µM; activity, negative = inhibition: at the top concentration; further: nearly all actives have a fitted effect of over 30% in size
Method in brief: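 Neuroblastoma line SH-SY5Y supplied the enzyme; cells were preincubated with compound for 30 min at 37 C and 5% CO2. Acetylthiocholine with DTNB was then added for 90 min at 37 C, and thiocholine was measured by colour.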
On the % scale 0 is the no-effect control and ±100 the full control effect.

Sequence of Acetylcholinesterase (Homo sapiens) (P22303 whole entry, looked up): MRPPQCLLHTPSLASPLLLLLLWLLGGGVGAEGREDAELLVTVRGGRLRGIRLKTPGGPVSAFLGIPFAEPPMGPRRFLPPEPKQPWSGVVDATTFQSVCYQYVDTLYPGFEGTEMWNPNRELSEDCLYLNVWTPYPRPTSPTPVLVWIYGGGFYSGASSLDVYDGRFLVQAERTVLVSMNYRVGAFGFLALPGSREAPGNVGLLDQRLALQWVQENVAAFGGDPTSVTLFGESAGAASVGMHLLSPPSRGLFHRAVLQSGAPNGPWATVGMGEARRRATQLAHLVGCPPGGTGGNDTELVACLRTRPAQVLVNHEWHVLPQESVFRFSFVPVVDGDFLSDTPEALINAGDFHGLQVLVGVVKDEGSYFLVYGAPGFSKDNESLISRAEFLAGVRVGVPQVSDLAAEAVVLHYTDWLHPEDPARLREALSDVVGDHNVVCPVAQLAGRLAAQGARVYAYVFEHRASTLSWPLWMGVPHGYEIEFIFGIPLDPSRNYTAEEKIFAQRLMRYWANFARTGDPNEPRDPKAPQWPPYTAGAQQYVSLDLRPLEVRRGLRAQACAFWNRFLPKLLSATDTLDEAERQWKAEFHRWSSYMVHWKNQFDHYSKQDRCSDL

Row | SMILES | activity, negative = inhibition | Potency
1 | Cc1cc(NS(=O)(=O)c2ccc(N)cc2)nc(C)n1 | 5.9% [at 52.9 µM] | –
2 | CCCC(CCC)(C(=O)OCC)C(=O)OCC | -1.77% [at 52.9 µM] | –
3 | Cc1cc(=O)[nH]c(=O)[nH]1 | -0.145% | –
4 | CCCCCCCC/C=C\CCCCCCCC(=O)OC[C@@H](O)[C@H]1OC[C@H](O)[C@H]1O | 2.61% | –
5 | O=C(O)[C@H](O)[C@@H](O)[C@H](O)[C@H](O)CO | – | inactive
6 | CCC(CO)CO | 0.876% | –
7 | O=S(=O)(O)c1cccc2c(S(=O)(=O)O)cccc12 | 0.0931% | –
8 | Cc1ccc(NC(=O)N(C)C)cc1NC(=O)N(C)C | -1.21% | –
9 | C[C@]12CC[C@@H]3c4ccc(O)cc4CC[C@H]3[C@@H]1CC[C@@H]2O | – | inactive
10 | Nc1ccc2cc(S(=O)(=O)O)ccc2c1 | 0% | –
11 | Cc1c(C(=O)O)cccc1[N+](=O)[O-] | -0.0598% | –
12 | CCCCOC(=O)c1ccccc1C(=O)OCC(CC)CCCC (stereo not given) | -0.707% | –
13 | Cc1cc(C)cc(O)c1 | – | inactive
14 | CC1CC(C)C(=O)C1=O (stereo not given) | 2.59% | –
15 | CC(O)CNCC(C)O (stereo not given) | – | inactive
16 | Oc1ccc(/C=C/c2cc(O)cc(O)c2)cc1 | – | inactive
17 | CN(C)c1ccncc1 | -9.37% | –
18 | c1cc(N(CC2CO2)CC2CO2)ccc1OCC1CO1 (stereo not given) | – | inactive
19 | CC(=O)c1ccc(S(=O)(=O)NC(=O)NC2CCCCC2)cc1 | – | inactive
20 | C[Si](C)=O | -2.31% [at 10.5 µM] | –

Row | SMILES | activity, negative = inhibition | Potency
21 | Cc1ccc2c(c1)C(=O)OC2=O | – | inactive
22 | Cc1nc2ccccc2s1 | -0.686% | –
23 | CNc1c2c(nn1C)CCCC2 | 0.969% [at 52.9 µM] | –
24 | COc1cc([C@H]2Oc3cc([C@H]4Oc5cc(O)cc(O)c5C(=O)[C@@H]4O)ccc3O[C@@H]2CO)ccc1O | -2.49% [at 52.9 µM] | –
25 | CCNc1cccc(C)c1 | – | inactive
26 | FC(F)(F)C(F)(F)C(F)(F)C(F)(F)C(F)(F)C(F)(F)C(F)(F)C(F)(F)C(F)(F)C(F)(F)F | 0.771% [at 10.5 µM] | –
27 | O=C(OCC1CCC2OC2C1)C1CCC2OC2C1 (stereo not given) | – | inactive
28 | CC(C)(C(=O)c1cccnc1)c1cccnc1 | 0.481% [at 52.9 µM] | –
29 | CC(=O)/C(C)=C/C1C(C)=CCCC1(C)C (stereo not given) | -0.279% | –
30 | CCC(=O)OC(C)c1ccccc1 (stereo not given) | 2.1% | –
31 | OC(CCl)CCl | – | inactive
32 | C=CCS(=O)(=O)O | -2.43% | –
33 | CC1Cc2ccccc2N1NC(=O)c1ccc(Cl)c(S(N)(=O)=O)c1 (stereo not given) | – | inactive
34 | CC1=NN(c2ccc(C(=O)O)cc2)C(=O)C1 | 3.66% | –
35 | O=C(O)c1ccc(S(=O)(=O)N(Cl)Cl)cc1 | -0.168% [at 52.9 µM] | –
36 | S=C(S)NCCNC(=S)S | -1.61% | –
37 | FC(F)(F)c1ccccc1Cl | 1.16% | –
38 | CC(c1cc2ccccc2s1)N(O)C(N)=O (stereo not given) | – | inactive
39 | CCCCCCCOC(C)=O | 0.74% | –
40 | CCC(C)(CCC(C)C)C(=O)[O][Sn]([CH3])([CH3])[O]C(=O)C(C)(CC)CCC(C)C (stereo not given) | -2.38% | –

target: Acetylcholinesterase (Homo sapiens) (UniProt P22303); assay: Acetylcholinesterase (AChE) small molecule antagonists: enzyme-based qHTS assay (AID 1347397); conditions: Potency: AChE enzyme activity inhibition; outcome: AChE enzyme activity inhibition; series mostly up to 115 µM; activity change, negative = inhibition: at the top concentration; further: nearly all actives have a fitted effect of over 55% in size
Method in brief: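 Recombinant human AChE, dispensed at 50 mU/mL, was preincubated with Tox21 10K compounds or DMSO vehicle for 30 min at room temperature. DTNB plus acetylthiocholine was then added, and thiocholine was measured colorimetrically after a further 10 min.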

Row | SMILES | activity change, negative = inhibition | Potency
41 | Cc1cc(NS(=O)(=O)c2ccc(N)cc2)nc(C)n1 | 0.693% [at 53 µM] | –
42 | CCCC(CCC)(C(=O)OCC)C(=O)OCC | -0.54% [at 53 µM] | –
43 | Cc1cc(=O)[nH]c(=O)[nH]1 | -1.77% | –
44 | CCCCCCCC/C=C\CCCCCCCC(=O)OC[C@@H](O)[C@H]1OC[C@H](O)[C@H]1O | 1.03% | –
45 | O=C(O)[C@H](O)[C@@H](O)[C@H](O)[C@H](O)CO | – | inactive
46 | CCC(CO)CO | 0.459% | –
47 | O=S(=O)(O)c1cccc2c(S(=O)(=O)O)cccc12 | 0.242% | –
48 | Cc1ccc(NC(=O)N(C)C)cc1NC(=O)N(C)C | 1.44% | –
49 | C[C@]12CC[C@@H]3c4ccc(O)cc4CC[C@H]3[C@@H]1CC[C@@H]2O | – | inactive
50 | Nc1ccc2cc(S(=O)(=O)O)ccc2c1 | 2.44% | –
51 | Cc1c(C(=O)O)cccc1[N+](=O)[O-] | 0.813% | –
52 | CCCCOC(=O)c1ccccc1C(=O)OCC(CC)CCCC (stereo not given) | -0.818% | –
53 | Cc1cc(C)cc(O)c1 | – | inactive
54 | CC1CC(C)C(=O)C1=O (stereo not given) | -0.268% | –
55 | CC(O)CNCC(C)O (stereo not given) | – | inactive
56 | Oc1ccc(/C=C/c2cc(O)cc(O)c2)cc1 | – | inactive
57 | CN(C)c1ccncc1 | 0% | –
58 | c1cc(N(CC2CO2)CC2CO2)ccc1OCC1CO1 (stereo not given) | – | inactive
59 | CC(=O)c1ccc(S(=O)(=O)NC(=O)NC2CCCCC2)cc1 | – | inactive
60 | C[Si](C)=O | -1.81% [at 10.5 µM] | –

Row | SMILES | activity change, negative = inhibition | Potency
61 | Cc1ccc2c(c1)C(=O)OC2=O | – | inactive
62 | Cc1nc2ccccc2s1 | 0.257% | –
63 | CNc1c2c(nn1C)CCCC2 | 1.11% [at 53 µM] | –
64 | COc1cc([C@H]2Oc3cc([C@H]4Oc5cc(O)cc(O)c5C(=O)[C@@H]4O)ccc3O[C@@H]2CO)ccc1O | – | inactive
65 | CCNc1cccc(C)c1 | – | inactive
66 | FC(F)(F)C(F)(F)C(F)(F)C(F)(F)C(F)(F)C(F)(F)C(F)(F)C(F)(F)C(F)(F)C(F)(F)F | 1.63% [at 10.5 µM] | –
67 | O=C(OCC1CCC2OC2C1)C1CCC2OC2C1 (stereo not given) | – | inactive
68 | CC(C)(C(=O)c1cccnc1)c1cccnc1 | 0.693% [at 53 µM] | –
69 | CC(=O)/C(C)=C/C1C(C)=CCCC1(C)C (stereo not given) | 0.264% | –
70 | CCC(=O)OC(C)c1ccccc1 (stereo not given) | 0% | –
71 | OC(CCl)CCl | – | inactive
72 | C=CCS(=O)(=O)O | -1.29% | –
73 | CC1Cc2ccccc2N1NC(=O)c1ccc(Cl)c(S(N)(=O)=O)c1 (stereo not given) | – | inactive
74 | CC1=NN(c2ccc(C(=O)O)cc2)C(=O)C1 | 5.06% | –
75 | O=C(O)c1ccc(S(=O)(=O)N(Cl)Cl)cc1 | – | inactive
76 | S=C(S)NCCNC(=S)S | 2.32% | –
77 | FC(F)(F)c1ccccc1Cl | -3% | –
78 | CC(c1cc2ccccc2s1)N(O)C(N)=O (stereo not given) | – | inactive
79 | CCCCCCCOC(C)=O | -0.266% | –
80 | CCC(C)(CCC(C)C)C(=O)[O][Sn]([CH3])([CH3])[O]C(=O)C(C)(CC)CCC(C)C (stereo not given) | 2.38% | –
